Among the data in PubChem BioAssay (Tox21) are Potency and outcome values, retold here.

SMILES strings stand for the structures. Unmarked numbers belong to inactive results. Results filed as inconclusive are left out. Activity calls are given as the source filed them. Unless noted, calls come from the whole dose curve; as a rule, active = well fitted curve in the direction sought with a large enough effect in the repeat runs; inconclusive = weak or mixed curves; inactive = no such curve, though single readings can be large; an effect the other way counts as inactive or inconclusive.

A short description of assay [1]: qHTS assay to identify small molecule antagonists of the estrogen receptor alpha (ER-alpha) signaling pathway using the BG1 cell line in the presence of 0.1 nM 17-beta-estradiol - cell viability counter screen (AID 1259241). Note: nearly all actives have a fitted effect of over 40% in size. The method in brief:
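Cytotoxicity counter-screen: live-cell protease activity measured by fluorescence (30 min reagent step) in the same wells. Cells were VM7Luc4E2 with endogenous ER-alpha and ERE-driven luciferase, treated 22 hr at 37C alongside 0.1 nM 17beta-estradiol final.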

The nature of assay [2]: qHTS assay to identify small molecule antagonists of the androgen receptor (AR) signaling pathway using the MDA cell line in the presence of 0.5 nM R1881 - cell viability counter screen (AID 1259242). Note: nearly all actives have a fitted effect of over 45% in size. The method in brief: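 R1881 at 0.5 nM final stimulated MDA-kb2 cells during 16 hr compound treatment at 37C. Cytotoxicity read: CellTiter-Fluor fluorescence after 30 min.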

The target in assay [3] is Estrogen receptor (Homo sapiens) (UniProt P03372). As to the kind of experiment: qHTS assay to identify small molecule antagonists of the estrogen receptor alpha (ER-alpha) signaling pathway using the BG1 cell line in the presence of 0.1 nM 17-beta-estradiol (AID 1259244). Note: nearly all actives have a fitted effect of over 50% in size. The procedure, abridged:
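VM7Luc4E2; 4xERE-luciferase; 0.1 nM E2 final; 22 h co-incubation, 37C; ONE-Glo luminescence after 30 min at room temperature.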

Assay [4] is described as follows: qHTS assay to identify small molecule HDAC inhibitors (AID 1259364).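 Note: wild-type HCT-116 cells with endogenous class I/II HDAC activity; top concentration of the series differs between compounds; nearly all actives have a fitted effect of over 45% in size.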 The procedure, abridged: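 Relative class I and II HDAC activity is taken from the luminogenic signal in HCT-116 cells, with compound exposure 2 hr and reagent development 30 min at room temperature.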
Assay [5] is described as follows: qHTS assay to identify small molecule HDAC inhibitors - cell viability counter screen (AID 1259365). Note: series mostly up to about 92 µM; nearly all actives have a fitted effect of over 50% in size. The procedure, abridged: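 CellTiter-Glo luminescence (30 min, room temperature) reported viability after a 2 h compound exposure at 37 C. Cells: wild-type HCT-116, 1,500 per well, seeded the night before.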
The nature of assay [6]: qHTS assay to identify small molecule agonists of the sonic hedgehog signaling (Shh) pathway - cell viability counter screen (AID 1259366). Note: nearly all actives have a fitted effect of over 50% in size. The procedure, abridged: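 Cytotoxicity counter screen: CellTiter-Fluor reagent added after 23 h compound exposure, then 1 h at 37C and fluorescence read. Cells were 3T3 Gli1-Luc, seeded 2,000 per well and dosed 4 h post-plating.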
The nature of assay [7]: qHTS assay to identify small molecule antagonists of the sonic hedgehog signaling (Shh) pathway - cell viability counter screen (AID 1259367). Note: nearly all actives have a fitted effect of over 55% in size. The method in brief:
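NIH/3T3-derived Gli1-Luc reporter cells, 2,000/well, plated 4 hr before compound addition, then stimulated with conditioned medium for 24 hr at 37C. Viability measured in the same wells by CellTiter-Fluor fluorescence, reagent added at 23 hr for 1 hr.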

Assay [8] can be described thus: qHTS assay to identify small molecule agonists of the sonic hedgehog signaling (Shh) pathway (AID 1259368; calls by dose curve;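 note: NIH/3T3-derived 3T3Gli1-Luc cells carrying a stable Gli1-driven firefly luciferase reporter; series mostly up to about 92 µM; nearly all actives have a fitted effect of over 15% in size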). The procedure, abridged:
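Mouse fibroblast (NIH/3T3) reporter cells with stably integrated Gli1-Luc were treated 24 hr with compound; firefly luciferase luminescence served as the read-out.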

Assay [9] has as its target Estrogen receptor beta (Homo sapiens) (UniProt Q92731). As to the kind of experiment: qHTS assay to identify small molecule agonists of the estrogen receptor beta (ER-beta) signaling pathway (AID 1259377; active = well fitted activation curve with a large enough effect in the signal ratio in the repeat runs, not every such curve was filed as active; the % refers to the signal ratio). The procedure, abridged: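 Ratiometric beta-lactamase FRET read-out came after 2 h substrate loading at room temperature. It followed 16 h compound treatment at 37C of GripTite HEK293T cells carrying a UAS-bla reporter, plated in 2% charcoal-stripped FBS medium.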

Assay [10] has the same target. As to the kind of experiment: qHTS assay to identify small molecule antagonists of the estrogen receptor beta (ER-beta) signaling pathway (AID 1259378; active = well fitted inhibition curve with a large enough effect in the signal ratio in the repeat runs, not every such curve was filed as active; the % refers to the signal ratio). The method in brief:
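ER-beta-UAS-bla HEK293T cells in 2% charcoal-stripped FBS medium treated with compound plus 1nM final 17-beta-estradiol for 16 hr at 37C. Beta-lactamase reporter read by FRET substrate fluorescence after 2 hours at room temperature.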

Assay [11] is described as follows: qHTS assay to identify small molecule agonists of the estrogen receptor beta (ER-beta) signaling pathway - cell viability counter screen (AID 1259380). Note: nearly all actives have a fitted effect of over 30% in size. The procedure, abridged:
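Cells used were ER-beta-UAS-bla HEK293T in medium with 2% charcoal-stripped FBS. They were treated for 16 hr at 37C. Viability came from CellTiter-Glo luminescence.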

Assay [12] can be described thus: qHTS assay to identify small molecule antagonists of the estrogen receptor beta (ER-beta) signaling pathway - cell viability counter screen (AID 1259382). Note: series mostly up to about 92 µM; nearly all actives have a fitted effect of over 55% in size. The method in brief: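 Agonist-stimulated (1nM E2) ER-beta-UAS-bla HEK293T cells are incubated with library compounds for 16 hr at 37C. Cell viability is then assessed in the reporter-assay wells by adding CellTiter-Glo and reading luminescence after 30 min.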

Assay [13] concerns the target Estrogen receptor (Homo sapiens) (UniProt P03372). As to the kind of experiment: qHTS assay to identify small molecule agonists of the estrogen receptor alpha (ER-alpha) signaling pathway in the presence of an antagonist (AID 1259383; calls by dose curve; note: nearly all actives have a fitted effect of over 15% in size; note: potency is the fitted concentration of half-maximal effect; for activation: top concentration of the series differs between compounds). The method in brief:
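Using VM7Luc4E2 cells seeded 24hr before treatment, antagonist ICI-182,780 (10.0nM final) was added, followed by compounds at 15 concentrations. Plates incubated 22hr; ONE-Glo luminescence quantified reporter activity.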

For assay [14], the target named is Thyrotropin receptor (Homo sapiens) (UniProt P16473). As to the kind of experiment: qHTS assay to identify small molecule antagonists of the thyroid stimulating hormone receptor (TSHR) signaling pathway (AID 1259385; calls by dose curve; note: nearly all actives have a fitted effect of over 20% in size). The procedure, abridged:
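TSHR-HEK293 cells (800/well) plated 18 h, then compounds with Ro20-1724 and TSH at 1.5 ng/mL final, 30 min at room temperature. cAMP quantified by HTRF (cAMP-d2/anti-cAMP-cryptate, 1 h); 15 concentrations in triplicate.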

The nature of assay [15]: qHTS assay to identify small molecule antagonists of the sonic hedgehog signaling (Shh) pathway (AID 1259369; calls by dose curve; note: nearly all actives have a fitted effect of over 45% in size). The method in brief: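 Conditioned medium drives Shh signalling in 3T3Gli1-Luc cells; compounds in DMSO co-applied, 24hr at 37 C, then luciferase luminescence.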
Assay [16] can be described thus: qHTS assay to identify small molecule agonists of the androgen receptor (AR) signaling pathway in the presence of an antagonist - cell viability counter screen (AID 1259379).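 Note: MDA-kb2 human breast cancer cells carrying an MMTV luciferase reporter; series mostly up to about 92 µM; nearly all actives have a fitted effect of over 25% in size.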 The method in brief:
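A CellTiter-Fluor read-out measured viability of MDA-kb2 reporter cells (MMTV promoter with AR and GR response elements). Treatment: nilutamide 3.0uM final with compounds at 15 concentrations, 16 hr, 37C, 0% CO2.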

Assay [17] can be described thus: qHTS assay to identify small molecule agonists or antagonists of the thyroid stimulating hormone receptor (TSHR) signaling pathway - wild type cell line counter screen (AID 1259384; calls by dose curve). The method in brief: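 Wild-type Hek293 cells, 800/well, 18 h at 37C, then compound with Ro20-1724 for 30 min RT. cAMP by HTRF (cAMP-d2/anti-cAMP cryptate), 1 h RT, fluorescence read. 15 concentrations, triplicates.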

The target of assay [18] is Androgen receptor (Homo sapiens) (UniProt P10275). As to the kind of experiment: qHTS assay to identify small molecule agonists of the androgen receptor (AR) signaling pathway in the presence of an antagonist (AID 1259381; calls by dose curve; note: nearly all actives have a fitted effect of over 15% in size). The method in brief: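 Using human MDA-kb2 cells with an MMTV promoter–luciferase construct (AR and GR response elements), agonist activity is scored under 3.0uM nilutamide (final) co-treatment; 16hr incubation, 37C, luminescence readout via ONE-Glo.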
Sequence of Androgen receptor (Homo sapiens) (P10275 whole entry, looked up): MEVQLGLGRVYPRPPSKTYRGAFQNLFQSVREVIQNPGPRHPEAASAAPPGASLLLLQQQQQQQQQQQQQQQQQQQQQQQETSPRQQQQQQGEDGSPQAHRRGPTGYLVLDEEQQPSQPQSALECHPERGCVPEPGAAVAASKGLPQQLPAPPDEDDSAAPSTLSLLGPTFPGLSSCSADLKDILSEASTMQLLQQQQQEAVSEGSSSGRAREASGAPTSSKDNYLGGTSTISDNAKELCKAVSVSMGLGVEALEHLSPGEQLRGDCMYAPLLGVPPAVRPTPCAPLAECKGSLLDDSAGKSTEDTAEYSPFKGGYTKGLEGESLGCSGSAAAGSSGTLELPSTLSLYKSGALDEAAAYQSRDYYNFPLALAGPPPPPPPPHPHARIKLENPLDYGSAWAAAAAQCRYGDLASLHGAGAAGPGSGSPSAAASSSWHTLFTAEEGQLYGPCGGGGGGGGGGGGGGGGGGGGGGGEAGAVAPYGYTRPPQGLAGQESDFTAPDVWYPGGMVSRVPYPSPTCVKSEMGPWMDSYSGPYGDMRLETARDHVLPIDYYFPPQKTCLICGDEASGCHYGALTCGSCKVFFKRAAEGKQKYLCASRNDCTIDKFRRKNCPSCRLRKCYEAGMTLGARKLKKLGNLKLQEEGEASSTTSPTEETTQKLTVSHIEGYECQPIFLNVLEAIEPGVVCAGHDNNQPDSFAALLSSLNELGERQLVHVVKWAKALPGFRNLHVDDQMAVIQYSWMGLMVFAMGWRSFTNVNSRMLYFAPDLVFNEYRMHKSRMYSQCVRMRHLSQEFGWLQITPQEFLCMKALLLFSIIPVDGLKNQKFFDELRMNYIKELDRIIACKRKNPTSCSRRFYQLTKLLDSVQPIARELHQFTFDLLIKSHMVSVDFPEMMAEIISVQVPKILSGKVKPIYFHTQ

Sequence of Estrogen receptor beta (Homo sapiens) (Q92731 whole entry, looked up): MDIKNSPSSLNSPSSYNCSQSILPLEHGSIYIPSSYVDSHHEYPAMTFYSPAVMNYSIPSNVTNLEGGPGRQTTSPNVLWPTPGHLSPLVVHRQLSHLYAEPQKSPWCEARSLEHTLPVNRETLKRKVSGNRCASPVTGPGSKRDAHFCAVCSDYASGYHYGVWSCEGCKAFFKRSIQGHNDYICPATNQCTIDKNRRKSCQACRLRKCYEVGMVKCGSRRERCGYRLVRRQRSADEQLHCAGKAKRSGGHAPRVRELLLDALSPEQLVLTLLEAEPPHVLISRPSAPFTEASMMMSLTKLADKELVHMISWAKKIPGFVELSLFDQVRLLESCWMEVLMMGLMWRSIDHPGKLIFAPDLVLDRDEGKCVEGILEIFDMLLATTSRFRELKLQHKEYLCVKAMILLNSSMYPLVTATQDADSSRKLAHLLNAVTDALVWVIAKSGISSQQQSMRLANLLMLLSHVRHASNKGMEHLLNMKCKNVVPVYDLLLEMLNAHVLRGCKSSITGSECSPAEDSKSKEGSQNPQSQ
Sequence of Estrogen receptor (Homo sapiens) (P03372 whole entry, looked up): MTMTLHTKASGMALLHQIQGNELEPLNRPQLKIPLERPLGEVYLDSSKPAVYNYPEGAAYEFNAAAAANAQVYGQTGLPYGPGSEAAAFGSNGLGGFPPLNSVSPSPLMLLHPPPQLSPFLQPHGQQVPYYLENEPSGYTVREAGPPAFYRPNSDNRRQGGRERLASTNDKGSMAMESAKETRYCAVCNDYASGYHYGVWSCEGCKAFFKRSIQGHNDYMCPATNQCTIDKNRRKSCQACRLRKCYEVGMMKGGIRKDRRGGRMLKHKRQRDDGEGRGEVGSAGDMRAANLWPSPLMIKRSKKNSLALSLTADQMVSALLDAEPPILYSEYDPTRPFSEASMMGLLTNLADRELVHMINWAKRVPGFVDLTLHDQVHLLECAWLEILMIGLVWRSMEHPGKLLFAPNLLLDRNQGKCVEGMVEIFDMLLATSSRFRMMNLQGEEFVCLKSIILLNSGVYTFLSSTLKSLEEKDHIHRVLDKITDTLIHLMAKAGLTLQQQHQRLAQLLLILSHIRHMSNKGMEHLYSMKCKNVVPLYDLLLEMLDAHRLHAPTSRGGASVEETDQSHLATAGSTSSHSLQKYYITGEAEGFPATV
Sequence of Thyrotropin receptor (Homo sapiens) (P16473 whole entry, looked up): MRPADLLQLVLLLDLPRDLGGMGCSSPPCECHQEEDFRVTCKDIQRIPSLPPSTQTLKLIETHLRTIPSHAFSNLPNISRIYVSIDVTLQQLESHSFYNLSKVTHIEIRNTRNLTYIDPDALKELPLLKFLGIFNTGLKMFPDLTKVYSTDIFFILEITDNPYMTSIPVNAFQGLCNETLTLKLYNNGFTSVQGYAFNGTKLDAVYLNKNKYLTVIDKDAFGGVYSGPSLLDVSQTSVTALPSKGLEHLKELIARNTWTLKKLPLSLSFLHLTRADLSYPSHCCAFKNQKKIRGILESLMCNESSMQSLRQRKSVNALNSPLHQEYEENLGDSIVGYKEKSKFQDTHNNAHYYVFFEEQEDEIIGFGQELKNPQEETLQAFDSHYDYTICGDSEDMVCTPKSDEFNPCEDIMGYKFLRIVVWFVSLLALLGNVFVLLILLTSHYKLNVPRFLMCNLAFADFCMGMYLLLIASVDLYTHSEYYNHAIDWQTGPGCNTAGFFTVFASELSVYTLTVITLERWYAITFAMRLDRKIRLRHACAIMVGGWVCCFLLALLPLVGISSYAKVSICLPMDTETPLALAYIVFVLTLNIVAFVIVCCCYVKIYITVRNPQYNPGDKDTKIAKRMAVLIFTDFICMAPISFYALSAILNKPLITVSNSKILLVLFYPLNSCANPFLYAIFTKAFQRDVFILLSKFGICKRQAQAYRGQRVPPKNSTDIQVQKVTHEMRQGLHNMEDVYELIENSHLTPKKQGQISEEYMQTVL

For the compound `Cc1ccc2ccccc2c1[N+](=O)[O-]`, the Potency result in assay [1], in assay [2], in assay [3], in assay [4], in assay [6] and in [7] was “inactive” in each case. Besides, the Potency entry in assay [8], in assay [9], in assay [10], in assay [11], in assay [12] and in assay [13] was “inactive” throughout. Also, the Potency result in assay [14] is “inactive”. For the same compound, the compound was called inactive in [5].
Take `CCCCCO`: the Potency result in [1], in assay [2], in assay [3], in assay [4], in [6] and in assay [8] was “inactive” each time. For the same compound, the Potency entry in assay [15], in [10], in [16], in assay [11], in [12] and in [13] was “inactive” throughout. For the same compound, the Potency result in [14] is “inactive”. Moreover, the compound was called inactive in assay [5] and in assay [17].
`O=C(Cl)c1ccc(F)c(Cl)c1`: the Potency entry in assay [1], in [2], in [3], in assay [4], in assay [6] and in [7] was “inactive” throughout. Besides, the Potency entry in assay [8], in [15], in assay [16], in [11], in [12] and in [14] was “inactive” throughout. The compound was classed as inactive in assay [5] and in assay [17]. Also, in assay [13], the Potency is 864 nM (active).
Turning to `OCC(O)c1ccccc1` (stereo not drawn), the Potency entry in assay [1], in [2], in assay [3], in assay [4], in [6] and in assay [8] was “inactive” in each case. For the same compound, the Potency result in assay [15], in assay [16], in [13] and in assay [14] was “inactive” in each case. Further, in [5], the call was inactive.
As for `CC(C)CCCCCOC(=O)CS`, the Potency result in assay [1], in assay [2], in assay [3], in assay [4], in [6] and in assay [8] was “inactive” throughout. Further, the Potency entry in assay [15], in [11], in assay [12], in assay [13] and in assay [14] was “inactive” throughout. Besides, the outcome in [5] and in assay [17] was inactive.
Take `CC1=C(C)C(=O)C(C(CCCCCC(=O)O)c2ccccc2)=C(C)C1=O` (stereo not drawn): the Potency entry in assay [1], in [2], in [3], in assay [4], in [8] and in assay [15] was “inactive” each time. The Potency entry in assay [9], in assay [16], in assay [12] and in assay [13] was “inactive” each time. The compound was classed as inactive in assay [5].
Regarding `COC(=O)Cc1cccc2ccccc12`, the Potency entry in assay [1], in assay [2], in [3], in assay [4], in [6] and in assay [7] was “inactive” throughout. Moreover, the Potency entry in assay [8], in assay [15], in assay [18], in assay [12], in assay [13] and in [14] was “inactive” each time. In addition, the call in assay [5] and in assay [17] was inactive.
Consider `C=CC(=O)OCCCCCCCCCC`, for which the Potency entry in assay [1], in assay [2], in assay [3], in [4], in assay [6] and in [8] was “inactive” in each case. In addition, the Potency entry in assay [15], in [16], in [11], in [12], in assay [13] and in [14] was “inactive” each time. Also, the result in [5] and in assay [17] was inactive.
Consider `CC(=O)c1cccnc1`, for which the Potency entry in assay [1], in assay [2], in [3], in [4], in assay [6] and in assay [7] was “inactive” each time. The Potency entry in assay [8], in assay [15], in assay [9], in assay [10], in assay [16] and in assay [11] was “inactive” throughout. Further, the Potency result in assay [12] and in [13] was “inactive” each time.
As to `CC(COc1ccccc1)NC(C)C(O)c1ccc(O)cc1` (stereo not drawn), the Potency entry in assay [1], in assay [2], in assay [3], in assay [4], in assay [6] and in assay [7] was “inactive” each time. Further, the Potency entry in assay [8], in assay [15], in [11], in assay [12], in assay [13] and in assay [14] was “inactive” in each case. Besides, the call in assay [5] and in assay [17] was inactive.
For the compound `CC(C)(C)c1cc(C=O)cc(C(C)(C)C)c1O`, the Potency result in assay [1], in assay [2], in assay [3], in assay [4], in assay [6] and in assay [8] was “inactive” throughout. For the same compound, the Potency result in assay [15], in assay [9], in [10], in assay [16], in [11] and in [12] was “inactive” throughout. The Potency entry in assay [13] and in assay [14] was “inactive” each time. For the same compound, the call in assay [5] was inactive.
Turning to `OCCc1ccncc1`, the Potency result in assay [1], in assay [2], in assay [3], in assay [4], in assay [6] and in assay [8] was “inactive” in each case. Further, the Potency result in assay [15], in assay [9], in assay [16], in assay [11], in assay [12] and in [13] was “inactive” throughout. Moreover, the Potency result in [14] is “inactive”. Moreover, the result in assay [5] was inactive.
With `CCCCCCCCCCCCSC#N`, the Potency result in [1], in [2], in assay [3], in [4], in [6] and in assay [7] was “inactive” throughout. For the same compound, the Potency entry in assay [8], in assay [15], in assay [16], in assay [12], in assay [13] and in assay [14] was “inactive” each time. Further, the compound was classed as inactive in [5] and in assay [17].
